# Measurements published in PubChem BioAssay.
# Values joined by “and” are separate entries in the source; they are usually repeats but may differ in a detail not shown here. Identical values can stand only once. For part of these data: Results with a measured potency or affinity are listed apart. Active and inactive are the calls of the source. Unless noted, the rule behind the calls is not given here.
# Tests used:
# [1] = liver-stage malaria parasite growth inhibition, primary screen, cell-based, HepG2, luciferase luminescence, HepG2 viability (AID 624349; in the data active = parasite load remaining mostly below about 12%, no sharp cut-off; inactive = mostly above about 10%;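 note: 100% = mean of DMSO negative control wells on the same plate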); details: P. berghei liver stage in HepG2, luciferase luminescence, concentration not given here; parasite load remaining: stronger effect = lower value; viability: measured here: HepG2 viability without parasites
# [2] = biological target: 6-phosphogluconate dehydrogenase, decarboxylating (Homo sapiens) (UniProt P52209); assay: 6PGD enzyme inhibitors, primary screen, biochemical, human, recombinant enzyme, NADPH absorbance (AID 1159550;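 active = at least 20% inhibition of 6-phosphogluconate dehydrogenase activity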); details: recombinant 6PGD, NADPH absorbance 341 nm; at 10 µM; stronger effect = higher value
# Chain of 6-phosphogluconate dehydrogenase, decarboxylating (Homo sapiens) (P52209 whole entry, looked up): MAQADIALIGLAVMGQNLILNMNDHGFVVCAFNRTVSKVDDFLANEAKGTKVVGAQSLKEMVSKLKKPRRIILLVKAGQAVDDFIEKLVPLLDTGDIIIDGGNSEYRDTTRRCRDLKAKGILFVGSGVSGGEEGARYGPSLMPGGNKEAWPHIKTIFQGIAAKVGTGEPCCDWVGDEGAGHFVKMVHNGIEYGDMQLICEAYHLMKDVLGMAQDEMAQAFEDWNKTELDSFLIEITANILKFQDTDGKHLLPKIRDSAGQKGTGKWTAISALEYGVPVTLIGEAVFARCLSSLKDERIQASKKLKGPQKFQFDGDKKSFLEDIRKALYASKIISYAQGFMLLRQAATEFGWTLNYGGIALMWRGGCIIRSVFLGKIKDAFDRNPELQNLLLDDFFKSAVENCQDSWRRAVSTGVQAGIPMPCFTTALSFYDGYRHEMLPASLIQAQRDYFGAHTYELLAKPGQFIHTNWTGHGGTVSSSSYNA
# [3] = differential killing of epithelial or mesenchymal cells, primary screen, imaging, PC-3E GFP, TEM4-18 mCherry, co-culture (AID 1345086;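 active = compounds killing one labelled cell type while sparing the other, by normalised counts and ratio limits, not self-fluorescent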;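 for all read-outs here: cells exposed to compound for 72 h before imaging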;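 for red/green cell ratio (normalised): normalised mesenchymal count divided by normalised epithelial count so high means epithelial killing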); details: imaging cell counts, at 1 µM; for red/green cell ratio (normalised): actives lie on both sides
# [4] = tested on: Aerobactin synthetase IucA (Klebsiella pneumoniae hvKP1); assay: Biochemical IucA enzyme inhibition primary screen of the Spectrum library (AID 1346200); details: malachite green pyrophosphate, A620, at 8 µM, stronger effect = lower value;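 note: 100% = wells without compound and 0% = wells lacking enzyme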
# [5] = biological target: NAD(+) hydrolase SARM1 (Homo sapiens) (UniProt Q6SZW1); assay: SARM1 TIR NADase inhibitors, cell lysate, NAD-Glo luminescence (AID 1508614;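 active = compound whose remaining NAD level is above about 45 nM, limit read from the data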;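 note: higher remaining NAD means stronger inhibition of SARM1 NADase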); details: SAM-TIR HEK293T lysate NADase, at 1 µM, stronger effect = higher value
# Chain of NAD(+) hydrolase SARM1 (Homo sapiens) (Q6SZW1 whole entry, looked up, the tested form may be a part): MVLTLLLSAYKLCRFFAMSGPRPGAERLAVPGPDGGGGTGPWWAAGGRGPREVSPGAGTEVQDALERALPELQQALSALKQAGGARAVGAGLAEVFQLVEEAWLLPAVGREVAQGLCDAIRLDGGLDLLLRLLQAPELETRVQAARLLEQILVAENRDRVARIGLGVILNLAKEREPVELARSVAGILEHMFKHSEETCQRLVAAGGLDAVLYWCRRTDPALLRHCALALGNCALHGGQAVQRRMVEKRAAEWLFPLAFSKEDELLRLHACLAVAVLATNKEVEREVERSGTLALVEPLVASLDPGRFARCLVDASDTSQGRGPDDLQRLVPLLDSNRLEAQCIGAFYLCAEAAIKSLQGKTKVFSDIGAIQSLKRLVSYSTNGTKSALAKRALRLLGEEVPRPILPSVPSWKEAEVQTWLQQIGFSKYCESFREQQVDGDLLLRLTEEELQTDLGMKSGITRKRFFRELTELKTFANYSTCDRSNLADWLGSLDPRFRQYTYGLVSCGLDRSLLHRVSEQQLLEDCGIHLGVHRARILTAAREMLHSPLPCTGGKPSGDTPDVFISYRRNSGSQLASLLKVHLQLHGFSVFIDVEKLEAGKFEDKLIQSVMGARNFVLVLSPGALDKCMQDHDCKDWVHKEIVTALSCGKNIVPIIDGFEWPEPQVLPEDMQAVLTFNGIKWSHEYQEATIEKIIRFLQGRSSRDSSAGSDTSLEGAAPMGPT
# [6] = biological target: Mitogen-activated protein kinase 7 (Homo sapiens) (UniProt Q13164); assay: ERK5 transactivation activators in reporter cells, primary screen, cell-based, HTS (AID 1508626;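 active = luciferase signal above three times the same-plate solvent-only control wells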;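 note: luciferase driven by Gal4-ERK5 fusion binding five Gal4 sites before minimal TATA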); details: HeLa Gal4-ERK5 transactivation, 18 h, at 5 µM, stronger effect = higher value
# Chain of Mitogen-activated protein kinase 7 (Homo sapiens) (Q13164 whole entry, looked up, the tested form may be a part): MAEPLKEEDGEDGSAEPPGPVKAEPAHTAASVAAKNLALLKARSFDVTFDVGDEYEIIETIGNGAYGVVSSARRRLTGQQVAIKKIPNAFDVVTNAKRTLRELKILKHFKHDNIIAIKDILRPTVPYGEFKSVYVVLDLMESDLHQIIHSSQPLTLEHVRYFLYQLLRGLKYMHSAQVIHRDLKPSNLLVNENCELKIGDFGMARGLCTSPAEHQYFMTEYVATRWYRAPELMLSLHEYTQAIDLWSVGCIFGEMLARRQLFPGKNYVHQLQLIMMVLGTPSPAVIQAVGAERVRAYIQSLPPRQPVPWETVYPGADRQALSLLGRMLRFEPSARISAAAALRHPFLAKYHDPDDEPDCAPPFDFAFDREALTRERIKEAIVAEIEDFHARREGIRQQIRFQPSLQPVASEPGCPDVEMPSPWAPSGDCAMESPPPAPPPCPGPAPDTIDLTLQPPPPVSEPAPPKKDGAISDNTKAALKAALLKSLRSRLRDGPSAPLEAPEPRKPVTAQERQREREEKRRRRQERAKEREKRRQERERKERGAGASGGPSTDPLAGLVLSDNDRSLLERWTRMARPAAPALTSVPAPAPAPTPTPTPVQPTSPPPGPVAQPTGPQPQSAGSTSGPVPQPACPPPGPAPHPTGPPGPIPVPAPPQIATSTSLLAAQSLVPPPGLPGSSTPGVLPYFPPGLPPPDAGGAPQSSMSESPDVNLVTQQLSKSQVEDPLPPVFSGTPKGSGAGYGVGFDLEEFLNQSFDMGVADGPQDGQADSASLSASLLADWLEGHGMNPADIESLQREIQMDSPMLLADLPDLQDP
# [7] = polyglutamine-triggered caspase-3 activation inhibitors, cell-based (AID 1583); details: polyglutamine-induced caspase-3 activation, cell assay; stronger effect = higher value;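 tested at 10 µM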
# [8] = suppressors of polyQ aggregation in yeast, 75Q-TubU reporter (AID 1593); details: Yeast 75Q polyglutamine aggregation reporter
# [9] = rescue of polyQ-huntingtin neuronal dysfunction in worms, whole organism, C. elegans mechanosensory neurons, N-terminal huntingtin (AID 1599); details: touch response, stronger effect = higher value
# [10] = inhibitors of mitochondrial cytochrome c release, biochemical, purified mitochondria (AID 1603); details: stronger effect = lower value;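 note: mouse liver mitochondria challenged with calcium chloride; signal normalized to the plate average as 100%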
# [11] = inhibitors of polyQ protein aggregation (AID 1604); details: polyglutamine-induced protein aggregation inhibition assay; stronger effect = higher value; tested at 2.5 µM
# [12] = enhancers of glutamate uptake in motor neurons, MN-1 cell line (AID 1612); details: MN-1 motor neuron cells, stronger effect = higher value;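 note: tested at 1 µM final; 0% = mean of DMSO vehicle wells on each plate; positive means more glutamate uptake than control and negative means less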
# [13] = suppressors of polyglutamine aggregation in yeast, 75Q-TubH (AID 1616); details: S. cerevisiae 75Q-TubH polyglutamine aggregation suppression; stronger effect = higher value
# [14] = sensitizers of A549 cells to miR-34 induction, primary screen, imaging, A549 dox-inducible miR-34, nuclei and caspase counts (AID 1347080;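 active = compounds whose cell count with miR-34 switched on is under 0.7 times the count with it off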); details: A549 miR-34 inducible, Hoechst nuclei count, 48 h
# [15] = reducers of polyQ inclusions in PC12 cells, cell-based, NGF-treated PC12, GFPQ80 (AID 1614); details: PC12 NGF-treated GFP-polyQ80 inclusion reduction;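 note: lower means fewer inclusions and 0 means no inclusions at all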
# [16] = hESC survival regulators, cell-based (AID 493140); details: human embryonic stem cell survival screen; stronger effect = higher value;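 note: cells exposed to compounds for four days before counting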
# [17] = survival rescue of mitochondrial mutant cells in low glucose, primary screen, MELAS cybrids, Rieske KO mouse fibroblasts, CellTiter-Glo (AID 1508586;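 active = mean z-score across replicates of 1.96 or higher in either the MELAS or the Rieske mutant cell line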;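 note: z relative to plate mean and SD of compound and empty wells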)
# [18] = measured here: epithelial PC-3E GFP cell survival
# [19] = measured here: mesenchymal TEM4-18 mCherry cell survival
# [20] = measured here: relative caspase fold change +Dox/-Dox
# [21] = measured here: total cells with miR-34 induction, stronger effect = lower value
# [22] = measured here: total cells without miR-34 induction
# [23] = counts scaled to control wells, 1 = unselective
smiles,measurement,setting,value
O=C1C=C2C=C[C@@H]3C[C@@]2(O1)[C@H]1CCCCN31,parasite load remaining,[1],73.8% (inactive)
same,viability,[1],90.5%
same,inhibition,[2],6.02% (inactive)
same,red/green cell ratio (normalised),[3],0.9 (inactive)
same,normalised cell number,[3]; [18],1.21
same,normalised cell number,[3]; [19],1.09
same,activity remaining,[4],109% (inactive)
same,remaining NAD,[5],10 nM (inactive)
same,luciferase signal,[6],92 AU (inactive)
CC(N)Cc1ccc(O)cc1 (stereo not drawn),inhibition,[2],-0.0931% (inactive)
same,red/green cell ratio (normalised),[3],0.93 (inactive)
same,normalised cell number,[3]; [18],1.27
same,normalised cell number,[3]; [19],1.19
same,activity remaining,[4],111% (inactive)
same,remaining NAD,[5],10 nM (inactive)
ClC1C(Cl)C(Cl)C(Cl)C(Cl)C1Cl (stereo not drawn),inhibition,[7],25.7%
same,score,[8],0.3
same,rescue above control,[9],-3.21
same,cytochrome c release ratio,[10],1.15
same,inhibition of aggregation,[11],69.4%
same,glutamate uptake change,[12],1.02%
same,aggregation suppression score,[13],-0.101
same,parasite load remaining,[1],60.1% (inactive)
same,viability,[1],93.4%
same,inhibition,[2],7.58% (inactive)
same,red/green cell ratio (normalised),[3],1.19 (inactive)
same,normalised cell number,[3]; [18],1.23
same,normalised cell number,[3]; [19],1.47
same,activity remaining,[4],113% (inactive)
same,fold change,[14]; stronger effect = lower value,0.871 (inactive)
same,fold change,[14]; [20],1.71
same,cell count,[14]; [21],10400
same,cell count,[14]; [22],11900
same,remaining NAD,[5],10 nM (inactive)
same,luciferase signal,[6],192 AU (inactive)
[N-]=[N+]=CC(=O)OCC(N)C(=O)O (stereo not drawn),inhibition,[7],30.9%
same,score,[8],1.27
same,rescue above control,[9],6.35
same,cytochrome c release ratio,[10],1.1
same,inhibition of aggregation,[11],-39.4%
same,glutamate uptake change,[12],-10.2%
same,inclusion score,[15],1
same,aggregation suppression score,[13],0.586
same,parasite load remaining,[1],3.63% (inactive)
same,viability,[1],82.2%
same,inhibition,[2],12.8% (inactive)
same,red/green cell ratio (normalised),[3],1.35 (inactive)
same,normalised cell number,[3]; [18],0.86
same,normalised cell number,[3]; [19],1.16
same,activity remaining,[4],105% (inactive)
same,fold change,[14]; stronger effect = lower value,0.832 (inactive)
same,fold change,[14]; [20],1.38
same,cell count,[14]; [21],601
same,cell count,[14]; [22],722
COC1=C[C@@H]2[C@@H]3Cc4ccc(OC)c(O)c4[C@]2(CCN3C)CC1=O,inhibition,[2],2.36% (inactive)
same,red/green cell ratio (normalised),[3],0.75 (inactive)
same,normalised cell number,[3]; [18],1.39
same,normalised cell number,[3]; [19],1.03
same,activity remaining,[4],94.1% (inactive)
same,luciferase signal,[6],72 AU (inactive)
COc1ccc2c3c([nH]c2c1)C(C)=NCC3,inhibition,[7],-62.4%
same,score,[8],1.32
same,rescue above control,[9],-1.53
same,cytochrome c release ratio,[10],0.94
same,inhibition of aggregation,[11],51%
same,glutamate uptake change,[12],48%
same,inclusion score,[15],2
same,aggregation suppression score,[13],0.883
same,survival,[16],6 (inactive)
same,parasite load remaining,[1],83.9% (inactive) and 28.8% (inactive) and 84.4% (inactive)
same,viability,[1],103% and 71.6% and 83.5%
same,inhibition,[2],-10.2% (inactive)
same,red/green cell ratio (normalised),[3],0.92 (inactive)
same,normalised cell number,[3]; [18],1.06
same,normalised cell number,[3]; [19],0.98
same,activity remaining,[4],124% (inactive)
same,fold change,[14]; stronger effect = lower value,0.95 (inactive)
same,fold change,[14]; [20],1.3
same,cell count,[14]; [21],8720
same,cell count,[14]; [22],9180
same,luciferase signal,[6],68 AU (inactive)
CN[C@@H]1[C@@H](O)C(OC2[C@@H](N)C[C@@H](N)[C@H](O[C@H]3O[C@H](C(C)O)[C@@H](O)[C@H](O)[C@H]3N)[C@H]2O)OC[C@]1(C)O (stereo partly drawn),inhibition,[2],15.2% (inactive)
same,red/green cell ratio (normalised),[3]; [23],1.08 (inactive)
same,normalised cell number,[3]; [18],0.91
same,normalised cell number,[3]; [19],0.99
same,activity remaining,[4],111% (inactive)
O=C(O)CCCOc1ccc(Cl)cc1Cl,inhibition,[2],-17.1% (inactive)
same,red/green cell ratio (normalised),[3]; [23],0.77 (inactive)
same,normalised cell number,[3]; [18],1.36
same,normalised cell number,[3]; [19],1.05
same,activity remaining,[4],103% (inactive)
COc1cc2c(cc1OC)C(C)NCC2 (stereo not drawn),survival,[16],7.17 (inactive)
same,parasite load remaining,[1],65.2% (inactive) and 87.3% (inactive)
same,viability,[1],106% and 76.1%
same,inhibition,[2],-13.1% (inactive)
same,red/green cell ratio (normalised),[3],1.03 (inactive)
same,normalised cell number,[3]; [18],0.91
same,normalised cell number,[3]; [19],0.94
same,activity remaining,[4],101% (inactive)
same,fold change,[14]; stronger effect = lower value,0.83 (inactive)
same,fold change,[14]; [20],1.56
same,cell count,[14]; [21],9140
same,cell count,[14]; [22],11000
same,luciferase signal,[6],36 AU (inactive)
CN(C)[C@@H]1C(=O)C(C(N)=O)=C(O)[C@@]2(O)C(=O)C3=C(O)c4c(O)ccc(Cl)c4[C@@](C)(O)[C@H]3C[C@@H]12,inhibition,[7],15.6%
same,score,[8],0.9
same,rescue above control,[9],0
same,cytochrome c release ratio,[10],0.82
same,inhibition of aggregation,[11],9.52%
same,glutamate uptake change,[12],10.1%
same,inclusion score,[15],0
same,aggregation suppression score,[13],0.363
same,survival,[16],14.3 (inactive)
same,parasite load remaining,[1],104% (inactive) and 84.9% (inactive) and 79.4% (inactive)
same,viability,[1],73.9% and 86% and 80%
same,inhibition,[2],-12.1% (inactive)
same,red/green cell ratio (normalised),[3],0.9 (inactive) and 1.54 (inactive)
same,normalised cell number,[3]; [18],1.16 and 0.93
same,normalised cell number,[3]; [19],1.04 and 1.43
same,activity remaining,[4],117% (inactive)
same,fold change,"[14]; stronger effect = lower value, cell number ratio, induced over uninduced",0.926 (inactive)
same,fold change,[14]; [20],2.73
same,cell count,[14]; [21],9350
same,cell count,[14]; [22],10100
same,z-score,"[17]; MELAS cybrid survival, CellTiter-Glo 48 h, stronger effect = higher value",-3.64 (inactive)
same,z-score,"[17]; Rieske KO mouse fibroblast survival, CellTiter-Glo 72 h",-1.98
same,remaining NAD,[5],10 nM (inactive)
same,luciferase signal,[6],60 AU (inactive)
COc1ccc2c(c1O)-c1c(OC)c(OC)cc3c1[C@H](C2)N(C)CC3,survival,[16],5.58 (inactive)
same,parasite load remaining,[1],125% (inactive) and 105% (inactive) and 60.3% (inactive)
same,viability,[1],106% and 65% and 79.8%
same,inhibition,[2],3.42% (inactive)
same,red/green cell ratio (normalised),[3],1.1 (inactive)
same,normalised cell number,[3]; [18],0.99
same,normalised cell number,[3]; [19],1.09
same,activity remaining,[4],116% (inactive)
same,fold change,[14]; stronger effect = lower value,0.862 (inactive)
same,fold change,[14]; [20],1.06
same,cell count,[14]; [21],9380
same,cell count,[14]; [22],10900
same,luciferase signal,[6],72 AU (inactive)
COc1cc([C@@H]2c3cc4c(cc3[C@@H](O)C3COC(=O)C32)OCO4)cc(OC)c1O (stereo partly drawn),inhibition,[2],4.81% (inactive)
same,red/green cell ratio (normalised),[3],1.06 (inactive)
same,normalised cell number,[3]; [18],0.29
same,normalised cell number,[3]; [19],0.31
same,activity remaining,[4],118% (inactive)
CN1CCc2cc3c(cc2C1O)OCO3 (stereo not drawn),inhibition,[7],-17.4%
same,score,[8],1.48
same,rescue above control,[9],11.7
same,cytochrome c release ratio,[10],0.81
same,inhibition of aggregation,[11],65.5%
same,glutamate uptake change,[12],6.97%
same,inclusion score,[15],2
same,aggregation suppression score,[13],1.11
same,survival,[16],16.8 (inactive)
same,parasite load remaining,[1],109% (inactive) and 58% (inactive)
same,viability,[1],90% and 91.8%
same,inhibition,[2],0.261% (inactive)
same,red/green cell ratio (normalised),[3],1.09 (inactive)
same,normalised cell number,[3]; [18],0.97
same,normalised cell number,[3]; [19],1.06
same,activity remaining,[4],118% (inactive)
same,fold change,[14]; stronger effect = lower value,0.923 (inactive)
same,fold change,[14]; [20],1.43
same,cell count,[14]; [21],11700
same,cell count,[14]; [22],12700
same,remaining NAD,[5],10 nM (inactive)
same,luciferase signal,[6],52 AU (inactive)
